# According to PubChem BioAssay (NCI):
# Compounds without any hit were thinned out: in the full panel of roughly 79,000, 15% have a hit. Activity calls are given as the source filed them. Cut-off read from the data, not from the text of the source: active = growth inhibition above about 70%; inactive = the rest.
# Assay: NCI Yeast Anticancer Drug Screen. Data for the sgs1 mgt1 strain (AID 161);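 note: 0% = growth of cultures given vehicle only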
# Settings: S. cerevisiae sgs1 mgt1 strain, at 50.0 µM, active compounds read high
# Procedure, shortened: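 This yeast growth screen uses a strain with defined DNA-repair lesions; compound-treated growth is compared with vehicle-treated growth.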
row,Compound,growth inhibition
1,Clc1ccc(C2N3CCCCC3[C@@H]3c4[nH]c5ccccc5c4CCN23)cc1 (stereo not given in full),-4.7% (inactive)
2,O=C(Nc1nccs1)c1cc(C2=CC=CC([N+](=O)[O-])C=C2)nc(=S)[nH]1 (stereo not given),-23.8% (inactive)
3,C=CCOC(=O)C1CCCCC1C(=O)OCC=C (stereo not given),1.4% (inactive)
4,C1=Nc2ccccc2/C1=C/c1ccc2c(c1)OCO2,-6.9% (inactive)
5,CCn1c(=O)c(C(=O)O)c(Cl)c2cc3c(cc21)OCO3,17.5% (inactive)
6,Cn1c(=O)c2c(nc(Br)n2CC(=O)CF)n(C)c1=O,-3.75% (inactive)
7,Cc1cc2c(=O)c3ccccc3oc2c(C(=O)O)c1C,-50.6% (inactive)
8,COc1cccc(C2c3cc4c(cc3OC(N3CCCCC3)C2C)OCO4)c1OC (stereo not given),46.4% (inactive)
9,Oc1ccc(N=Cc2ccc(C=Nc3ccc(O)cc3)cc2)cc1,-19% (inactive)
10,CC(C)=Nn1cnc2nccnc2c1=O,-14.2% (inactive)
11,CCOc1cccc(/C=N/N=C2\C(=O)Nc3c(Cl)cc(Cl)cc32)c1O,39.9% (inactive)
12,CC(C)c1cc(C(C)C)c(Cc2c(C(C)C)cc(C(C)C)cc2C(C)C)c(C(C)C)c1,0.3% (inactive)
13,O=C(O)Cc1cc(CC(=O)O)cc(CC(=O)O)c1,6.05% (inactive)
14,O=c1oc2ccc(Cl)cc2n1CN1CCOCC1,1.95% (inactive)
15,CCOC(=O)C(C(=O)OCC)C(NC(=O)Nc1cc(C(F)(F)F)ccc1OC)(C(F)(F)F)C(F)(F)F,11.4% (inactive)
16,N#C/C(=C\NC(=S)Nc1ccc(S(=O)(=O)Nc2nccs2)cc1)C(=O)c1ccc2ccccc2c1,14.3% (inactive)
17,CC1=NN(C(=O)CC(=O)Nc2cccc(Cl)c2)C(=O)C1N=Nc1ccc(C(=O)O)cc1 (stereo not given),6.1% (inactive)
18,COC1CCC2(C)C3CCC4C(=CCC5C(C)(C)C(=O)CCC45C)CC3(C)CCC2C1(C)C (stereo not given),-8.55% (inactive)
19,O=[N+]([O-])c1ccc(C2=NCC=CCO2)cc1,7.55% (inactive)
20,CC1(C)CC(=O)C2=C(C1)NC(=S)C(C#N)C2c1ccccc1 (stereo not given),14.7% (inactive)

row,Compound,growth inhibition
1,O=c1[nH]ncc2ccc([N+](=O)[O-])cc12,-1.25% (inactive)
2,CC(Sc1ccc([N+](=O)[O-])cn1)C(=O)O (stereo not given),13.5% (inactive)
3,OC(c1ccccc1)C1CC2C=CC1C2 (stereo not given),3.75% (inactive)
4,CC(=O)CCC(=O)CC(=O)CCC(=O)Nc1cc(Cl)ccc1Cl,19.9% (inactive)
5,Cc1cc(Cl)ccc1NC(=O)C1C(=O)N(c2ccc(Cl)cc2C)C(=O)/C1=N\NC(N)=O (stereo not given),14.4% (inactive)
6,CCCCCCCCCCCCCCCCS(=O)(=O)N/N=C(/c1ccc(OC)c(OC)c1)N1CCCCC1,8.6% (inactive)
7,Nc1cccc2c([N+](=O)[O-])cccc12,62.8% (inactive)
8,COC1/C=C/OC2(C)Oc3c(C)c(O)c4c(O)c(c(C5SCCS5)c(O)c4c3C2=O)NC(=O)/C(C)=C\C=C\C(C)C(O)C(C)C(O)C(C)C(O)C1C (stereo not given),-10.8% (inactive)
9,c1ccc2c(c1)Cc1c(-c3ccncc3)n[nH]c1-2,41.6% (inactive)
10,CN(C)CCCOCCn1c2c(c3ccccc31)CCCC2,12.9% (inactive)
11,CCOCCC(=O)OCCC(C)OC (stereo not given),11.2% (inactive)
12,CC(C)CCCCCCCCCCCCC(=O)NCC(=O)NC1C(C)OC(Nc2ncnc3c2ncn3C)C(O)C1O (stereo not given),9.3% (inactive)
13,COc1cc(C2C3=C(COC3=O)OC(C)(C)Oc3cc4c(cc32)OCO4)cc(OC)c1OC (stereo not given),14.8% (inactive)
14,Nc1c(Br)cc2c(c1Br)C(=O)c1ccccc1-2,23.6% (inactive)
15,Oc1ccc(Cl)cc1-c1cc(-c2ccccc2)nc(=S)[nH]1,-17.6% (inactive)
16,CC(=O)OCC1OC(OC(C)=O)C(NC(=O)C[NH-])C(OC(C)=O)C1OC(C)=O.CC(=O)OCC1OC(OC(C)=O)C(NC(=O)C[NH-])C(OC(C)=O)C1OC(C)=O.[Cl][Pt+2][Cl] (stereo not given),-5.85% (inactive)
17,Cn1c(=O)c2[nH]c(CC3=CCCCC3)nc2n(C)c1=O,6.05% (inactive)
18,O=C1OCCOCCOCCOCCOCCOCCOC(=O)c2cccc1n2,7% (inactive)
19,Cc1cc(C)c(C(=O)c2ccccc2C)c(C)c1,-0.35% (inactive)
20,Cc1ccc(S(=O)(=O)OCCOc2ccc(C(C)(C)CC(C)(C)C)cc2)cc1,30.5% (inactive)

# Assay: NCI Yeast Anticancer Drug Screen. Data for the cln2 rad14 strain (AID 165);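 note: 0% = growth equal to vehicle treated cultures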
# Settings: S. cerevisiae cln2 rad14 strain, at 50.0 µM, active compounds read high
# Procedure, shortened: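 Relative to vehicle controls, growth inhibition of compound-treated cln2 rad14 yeast was recorded.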
row,Compound,growth inhibition
1,Clc1ccc(C2N3CCCCC3[C@@H]3c4[nH]c5ccccc5c4CCN23)cc1 (stereo not given in full),-4.65% (inactive)
2,O=C(Nc1nccs1)c1cc(C2=CC=CC([N+](=O)[O-])C=C2)nc(=S)[nH]1 (stereo not given),-8.45% (inactive)
3,C=CCOC(=O)C1CCCCC1C(=O)OCC=C (stereo not given),3.3% (inactive)
4,C1=Nc2ccccc2/C1=C/c1ccc2c(c1)OCO2,-55.6% (inactive)
5,CCn1c(=O)c(C(=O)O)c(Cl)c2cc3c(cc21)OCO3,18.9% (inactive)
6,Cn1c(=O)c2c(nc(Br)n2CC(=O)CF)n(C)c1=O,-24.4% (inactive)
7,Cc1cc2c(=O)c3ccccc3oc2c(C(=O)O)c1C,12% (inactive)
8,COc1cccc(C2c3cc4c(cc3OC(N3CCCCC3)C2C)OCO4)c1OC (stereo not given),19.8% (inactive)
9,Oc1ccc(N=Cc2ccc(C=Nc3ccc(O)cc3)cc2)cc1,-7.7% (inactive)
10,CC(C)=Nn1cnc2nccnc2c1=O,-40% (inactive)
11,CCOc1cccc(/C=N/N=C2\C(=O)Nc3c(Cl)cc(Cl)cc32)c1O,40.8% (inactive)
12,CC(C)c1cc(C(C)C)c(Cc2c(C(C)C)cc(C(C)C)cc2C(C)C)c(C(C)C)c1,0.55% (inactive)
13,O=C(O)Cc1cc(CC(=O)O)cc(CC(=O)O)c1,5.2% (inactive)
14,O=c1oc2ccc(Cl)cc2n1CN1CCOCC1,12.8% (inactive)
15,CCOC(=O)C(C(=O)OCC)C(NC(=O)Nc1cc(C(F)(F)F)ccc1OC)(C(F)(F)F)C(F)(F)F,3.45% (inactive)
16,N#C/C(=C\NC(=S)Nc1ccc(S(=O)(=O)Nc2nccs2)cc1)C(=O)c1ccc2ccccc2c1,-9.75% (inactive)
17,CC1=NN(C(=O)CC(=O)Nc2cccc(Cl)c2)C(=O)C1N=Nc1ccc(C(=O)O)cc1 (stereo not given),-25% (inactive)
18,COC1CCC2(C)C3CCC4C(=CCC5C(C)(C)C(=O)CCC45C)CC3(C)CCC2C1(C)C (stereo not given),-12.8% (inactive)
19,O=[N+]([O-])c1ccc(C2=NCC=CCO2)cc1,-6.55% (inactive)
20,CC1(C)CC(=O)C2=C(C1)NC(=S)C(C#N)C2c1ccccc1 (stereo not given),9.55% (inactive)

row,Compound,growth inhibition
1,O=c1[nH]ncc2ccc([N+](=O)[O-])cc12,-1.25% (inactive)
2,CC(Sc1ccc([N+](=O)[O-])cn1)C(=O)O (stereo not given),-37% (inactive)
3,OC(c1ccccc1)C1CC2C=CC1C2 (stereo not given),3.05% (inactive)
4,CC(=O)CCC(=O)CC(=O)CCC(=O)Nc1cc(Cl)ccc1Cl,31.2% (inactive)
5,Cc1cc(Cl)ccc1NC(=O)C1C(=O)N(c2ccc(Cl)cc2C)C(=O)/C1=N\NC(N)=O (stereo not given),6.1% (inactive)
6,CCCCCCCCCCCCCCCCS(=O)(=O)N/N=C(/c1ccc(OC)c(OC)c1)N1CCCCC1,1.45% (inactive)
7,Nc1cccc2c([N+](=O)[O-])cccc12,31.2% (inactive)
8,COC1/C=C/OC2(C)Oc3c(C)c(O)c4c(O)c(c(C5SCCS5)c(O)c4c3C2=O)NC(=O)/C(C)=C\C=C\C(C)C(O)C(C)C(O)C(C)C(O)C1C (stereo not given),4.85% (inactive)
9,c1ccc2c(c1)Cc1c(-c3ccncc3)n[nH]c1-2,10.3% (inactive)
10,CN(C)CCCOCCn1c2c(c3ccccc31)CCCC2,-2.95% (inactive)
11,CCOCCC(=O)OCCC(C)OC (stereo not given),-26.4% (inactive)
12,CC(C)CCCCCCCCCCCCC(=O)NCC(=O)NC1C(C)OC(Nc2ncnc3c2ncn3C)C(O)C1O (stereo not given),15.6% (inactive)
13,COc1cc(C2C3=C(COC3=O)OC(C)(C)Oc3cc4c(cc32)OCO4)cc(OC)c1OC (stereo not given),52.9% (inactive)
14,Nc1c(Br)cc2c(c1Br)C(=O)c1ccccc1-2,8.8% (inactive)
15,Oc1ccc(Cl)cc1-c1cc(-c2ccccc2)nc(=S)[nH]1,-0.2% (inactive)
16,CC(=O)OCC1OC(OC(C)=O)C(NC(=O)C[NH-])C(OC(C)=O)C1OC(C)=O.CC(=O)OCC1OC(OC(C)=O)C(NC(=O)C[NH-])C(OC(C)=O)C1OC(C)=O.[Cl][Pt+2][Cl] (stereo not given),-42.9% (inactive)
17,Cn1c(=O)c2[nH]c(CC3=CCCCC3)nc2n(C)c1=O,-8.35% (inactive)
18,O=C1OCCOCCOCCOCCOCCOCCOC(=O)c2cccc1n2,13.3% (inactive)
19,Cc1cc(C)c(C(=O)c2ccccc2C)c(C)c1,-23.5% (inactive)
20,Cc1ccc(S(=O)(=O)OCCOc2ccc(C(C)(C)CC(C)(C)C)cc2)cc1,-6.2% (inactive)
